This note sets out measurements from PubChem BioAssay (EPA / NIEHS).

Structures are written as SMILES. Several values for one entry are separate records, joined by “and”; a condition that tells them apart may be missing. Equal values may be shown once. Records with an inconclusive call do not appear. Some compounds were tested as several samples or in several runs, with calls that do not always agree. Activity calls are given as the source filed them. How the source made its calls, unless noted: active means hit-call score of the fitted dose curve at least 0.9, where 1 is the maximum; inconclusive means response in the unintended direction; inactive means score below 0.9.

Experiment [1] addresses human Peroxisome Proliferator-activated Receptor delta (PPARd), PPARD (gene 5467) (UniProt Q03181). The experiment in a line: ATG_PPARd_TRANS: Attagene TRANS-FACTORIAL HepG2 Assay for human Peroxisome Proliferator-activated Receptor delta (PPARd) (AID 2283002). An outline of the steps: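 Cell-based TRANS reporter: HepG2, transient MRTU transfection, 24 h exposure. Readout = reporter mRNA (RT-PCR/CE, 6-FAM). Gain-of-signal fit vs DMSO control.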

Read-out in experiment [2]: Intercellular Adhesion Molecule 1 (ICAM1), ICAM1 (gene 3383)
The experiment in a line: BSK_3C_ICAM1: BioMAP Diversity Plus: 3C Assay for Intercellular Adhesion Molecule 1 (ICAM1) Biomarker Activity (AID 2283003; active means hit-call score of the fitted dose curve at least 0.9, where 1 is the maximum; inactive means score below 0.9). The conditions noted are these: primary human endothelial cells (HUVEC); actives raise or lower the signal. An outline of the steps:
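ELISA readout of ICAM1 in human umbilical vein endothelial cells in the 3C system, taken 24 h post-dose. Gain or loss of signal versus DMSO was fitted in both directions, with SRB total-protein staining run in parallel.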

Experiment [3] in a line: BSK_3C_Proliferation: Cell Proliferation Assessment in the BioMAP Diversity Plus: 3C Assay (AID 2283006; active means hit-call score of the fitted dose curve at least 0.9, where 1 is the maximum; inactive means score below 0.9;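 on AC50: potency may reflect either rise or fall in cell number versus DMSO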). The conditions noted are these: primary human endothelial cells (HUVEC). An outline of the steps: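 Proliferation as total protein: sulforhodamine B (0.1%) stain of TCA-fixed subconfluent human umbilical vein endothelial cells, absorbance 560 nm, 48 h after dosing. Activity fitted in both directions against DMSO baseline.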

Experiment [4] has as its target Peroxisome proliferator-activated receptor gamma (Homo sapiens) (UniProt P37231). Description: ATG_PPARg_TRANS: Attagene TRANS-FACTORIAL HepG2 Assay for human Peroxisome Proliferator-activated Receptor-gamma (PPARg) (AID 2283007). An outline of the steps:
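Liver-derived HepG2 cells expressing an exogenous NR-Gal4 chimera alongside GAL4-UAS reporter genes; 24 h exposure. Fluorescence of reporter RT-PCR products, separated by capillary electrophoresis, gives mRNA induction relative to DMSO.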

For experiment [5], the target named is Nuclear receptor subfamily 1 group I member 2 (Homo sapiens) (UniProt O75469). Description: ATG_PXR_TRANS: Attagene TRANS-FACTORIAL HepG2 Assay for human Pregnane X Receptor (PXR) (AID 2283008). Put shortly: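 Multiplexed TRANS reporter panel in HepG2; this component tracks PXR-Gal4-driven reporter mRNA after 24 h dosing, measured by RT-PCR with capillary electrophoresis fluorescence, fitted against DMSO.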

In experiment [6] the target is human RAR-related Orphan Receptor beta (RORb), RORB (gene 6096) (UniProt Q92753). The experiment in a line: ATG_RORb_TRANS: Attagene TRANS-FACTORIAL HepG2 Assay for human RAR-related Orphan Receptor beta (RORb) (AID 2283010). Put shortly: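 Read-out is reporter mRNA induction, quantified by RT-PCR with fluorescent capillary electrophoresis, 24 h post-dose in transiently transfected HepG2 expressing exogenous NR-Gal4 chimera. Activity fitted upward versus DMSO.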

The target of experiment [7] is Retinoic acid receptor alpha (Homo sapiens) (UniProt P10276). The experiment in a line: ATG_RARa_TRANS: Attagene TRANS-FACTORIAL HepG2 Assay for human Retinoic Acid Receptor alpha (RARa) (AID 2283005). An outline of the steps:
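Reporter transcripts, measured by RT-PCR with fluorescent labeling and capillary electrophoresis after 24 h dosing, reflect activity of an exogenous human RARa–GAL4 fusion in transiently transfected HepG2. Fitted for increase relative to DMSO.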

In experiment [8] the target is human Retinoic Acid Receptor gamma (RARg), RARG (gene 5916) (UniProt P13631). Description: ATG_RARg_TRANS: Attagene TRANS-FACTORIAL HepG2 Assay for human Retinoic Acid Receptor gamma (RARg) (AID 2283009). An outline of the steps:
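Transactivation of exogenous RARg-Gal4 fusion measured as reporter transcript induction after 24 h in transfected HepG2 cells. RNA reverse-transcribed, amplified, fluorescently labeled and resolved by capillary electrophoresis; increase relative to DMSO.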

Experiment [9] addresses human RAR-related Orphan Receptor gamma (RORg), RORC (gene 6097) (UniProt P51449). The experiment in a line: ATG_RORg_TRANS: Attagene TRANS-FACTORIAL HepG2 Assay for human RAR-related Orphan Receptor gamma (RORg) (AID 2283011).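 On AC50: potency for induction of reporter transcripts above DMSO so activators.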 An outline of the steps: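 Chimeric RORg-Gal4 transactivation in transfected HepG2; 24 h exposure; RT-PCR/capillary electrophoresis readout of reporter mRNA, DMSO baseline.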

In experiment [10] the target is human Retinoic Acid Receptor beta (RARb), RARB (gene 5915) (UniProt P10826). The experiment in a line: ATG_RARb_TRANS: Attagene TRANS-FACTORIAL HepG2 Assay for human Retinoic Acid Receptor beta (AID 2283004). An outline of the steps:
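Fluorescent capillary-electrophoresis detection of GAL4-UAS reporter mRNA defines the endpoint, with induction over DMSO-treated wells scored as activity. Transiently transfected human hepatoma HepG2 cells expressing exogenous NR–Gal4 proteins are exposed to test chemicals for 24 h.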

Sequence of human RAR-related Orphan Receptor gamma (RORg), RORC (gene 6097) (P51449 whole entry, looked up, the tested form may be a part): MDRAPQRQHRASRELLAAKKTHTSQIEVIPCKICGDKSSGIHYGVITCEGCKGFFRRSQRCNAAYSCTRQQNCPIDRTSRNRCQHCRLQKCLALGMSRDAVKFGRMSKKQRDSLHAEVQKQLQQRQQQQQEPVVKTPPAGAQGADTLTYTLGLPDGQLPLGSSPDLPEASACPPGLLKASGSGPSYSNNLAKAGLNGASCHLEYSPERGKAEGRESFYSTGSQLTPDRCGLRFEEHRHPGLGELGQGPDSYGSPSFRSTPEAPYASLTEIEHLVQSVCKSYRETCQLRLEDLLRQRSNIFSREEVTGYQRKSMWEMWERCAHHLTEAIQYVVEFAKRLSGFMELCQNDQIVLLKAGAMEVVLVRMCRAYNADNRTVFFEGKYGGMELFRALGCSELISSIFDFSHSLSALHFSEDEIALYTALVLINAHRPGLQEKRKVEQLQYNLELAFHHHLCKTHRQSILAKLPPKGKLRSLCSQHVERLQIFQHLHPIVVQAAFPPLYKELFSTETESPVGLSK
Sequence of Nuclear receptor subfamily 1 group I member 2 (Homo sapiens) (O75469 whole entry, looked up, the tested form may be a part): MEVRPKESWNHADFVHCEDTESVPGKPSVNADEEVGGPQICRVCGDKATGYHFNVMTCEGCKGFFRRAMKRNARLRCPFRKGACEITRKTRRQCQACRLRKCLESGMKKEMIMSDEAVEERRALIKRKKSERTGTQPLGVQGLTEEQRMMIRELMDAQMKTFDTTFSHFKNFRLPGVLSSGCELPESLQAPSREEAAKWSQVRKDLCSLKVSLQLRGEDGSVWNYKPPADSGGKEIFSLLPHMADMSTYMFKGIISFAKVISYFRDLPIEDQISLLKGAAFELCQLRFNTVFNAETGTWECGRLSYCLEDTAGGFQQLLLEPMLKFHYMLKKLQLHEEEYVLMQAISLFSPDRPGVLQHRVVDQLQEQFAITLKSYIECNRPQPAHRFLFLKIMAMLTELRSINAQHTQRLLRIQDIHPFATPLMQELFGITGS
Sequence of human Peroxisome Proliferator-activated Receptor delta (PPARd), PPARD (gene 5467) (Q03181 whole entry, looked up): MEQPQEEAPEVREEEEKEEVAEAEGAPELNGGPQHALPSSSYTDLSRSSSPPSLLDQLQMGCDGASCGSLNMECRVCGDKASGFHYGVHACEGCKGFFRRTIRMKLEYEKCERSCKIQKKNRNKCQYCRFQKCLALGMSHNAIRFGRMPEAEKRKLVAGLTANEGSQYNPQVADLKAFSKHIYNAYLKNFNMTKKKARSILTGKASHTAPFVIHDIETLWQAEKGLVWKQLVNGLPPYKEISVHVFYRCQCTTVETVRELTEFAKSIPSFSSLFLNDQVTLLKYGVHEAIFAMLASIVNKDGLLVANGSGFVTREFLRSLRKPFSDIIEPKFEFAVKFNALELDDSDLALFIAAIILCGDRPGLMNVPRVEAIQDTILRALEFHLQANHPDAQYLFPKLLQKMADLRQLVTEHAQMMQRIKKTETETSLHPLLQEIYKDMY
Sequence of Retinoic acid receptor alpha (Homo sapiens) (P10276 whole entry, looked up, the tested form may be a part): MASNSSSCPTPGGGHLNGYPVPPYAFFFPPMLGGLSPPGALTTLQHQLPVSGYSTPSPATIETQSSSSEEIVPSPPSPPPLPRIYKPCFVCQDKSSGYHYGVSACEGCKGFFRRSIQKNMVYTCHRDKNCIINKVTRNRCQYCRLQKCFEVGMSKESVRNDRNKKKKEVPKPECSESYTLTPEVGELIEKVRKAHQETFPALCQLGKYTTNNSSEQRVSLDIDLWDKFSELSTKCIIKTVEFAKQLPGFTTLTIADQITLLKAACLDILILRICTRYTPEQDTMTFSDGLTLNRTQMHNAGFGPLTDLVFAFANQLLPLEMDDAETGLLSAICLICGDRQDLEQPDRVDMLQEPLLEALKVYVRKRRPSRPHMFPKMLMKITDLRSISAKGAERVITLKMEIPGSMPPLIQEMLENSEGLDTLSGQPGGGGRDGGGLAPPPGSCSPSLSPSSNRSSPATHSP
Sequence of human Retinoic Acid Receptor beta (RARb), RARB (gene 5915) (P10826 whole entry, looked up, the tested form may be a part): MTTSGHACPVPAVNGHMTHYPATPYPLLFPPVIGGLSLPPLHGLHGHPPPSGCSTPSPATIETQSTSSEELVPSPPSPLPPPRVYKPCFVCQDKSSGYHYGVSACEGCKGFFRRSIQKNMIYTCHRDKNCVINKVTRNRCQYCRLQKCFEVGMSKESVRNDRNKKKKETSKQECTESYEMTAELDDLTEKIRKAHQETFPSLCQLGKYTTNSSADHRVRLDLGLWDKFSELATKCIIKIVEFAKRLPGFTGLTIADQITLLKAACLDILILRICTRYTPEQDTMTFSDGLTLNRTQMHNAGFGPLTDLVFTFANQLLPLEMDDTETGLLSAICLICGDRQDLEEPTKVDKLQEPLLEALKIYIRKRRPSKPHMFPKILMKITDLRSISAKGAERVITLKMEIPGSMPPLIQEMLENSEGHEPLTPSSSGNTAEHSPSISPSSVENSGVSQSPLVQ
Sequence of human RAR-related Orphan Receptor beta (RORb), RORB (gene 6096) (Q92753 whole entry, looked up, the tested form may be a part): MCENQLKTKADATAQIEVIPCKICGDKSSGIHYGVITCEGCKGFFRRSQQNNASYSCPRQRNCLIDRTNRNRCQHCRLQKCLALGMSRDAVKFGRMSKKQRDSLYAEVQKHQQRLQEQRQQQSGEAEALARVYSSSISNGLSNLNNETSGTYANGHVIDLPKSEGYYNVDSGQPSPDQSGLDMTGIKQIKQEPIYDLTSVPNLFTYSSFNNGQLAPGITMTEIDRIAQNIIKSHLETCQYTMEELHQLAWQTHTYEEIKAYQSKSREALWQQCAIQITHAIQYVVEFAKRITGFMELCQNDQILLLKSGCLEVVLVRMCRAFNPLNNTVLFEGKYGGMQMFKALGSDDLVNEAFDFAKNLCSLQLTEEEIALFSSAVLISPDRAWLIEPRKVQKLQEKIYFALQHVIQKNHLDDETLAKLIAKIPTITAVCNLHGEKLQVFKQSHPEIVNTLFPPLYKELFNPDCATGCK
Sequence of human Retinoic Acid Receptor gamma (RARg), RARG (gene 5916) (P13631 whole entry, looked up, the tested form may be a part): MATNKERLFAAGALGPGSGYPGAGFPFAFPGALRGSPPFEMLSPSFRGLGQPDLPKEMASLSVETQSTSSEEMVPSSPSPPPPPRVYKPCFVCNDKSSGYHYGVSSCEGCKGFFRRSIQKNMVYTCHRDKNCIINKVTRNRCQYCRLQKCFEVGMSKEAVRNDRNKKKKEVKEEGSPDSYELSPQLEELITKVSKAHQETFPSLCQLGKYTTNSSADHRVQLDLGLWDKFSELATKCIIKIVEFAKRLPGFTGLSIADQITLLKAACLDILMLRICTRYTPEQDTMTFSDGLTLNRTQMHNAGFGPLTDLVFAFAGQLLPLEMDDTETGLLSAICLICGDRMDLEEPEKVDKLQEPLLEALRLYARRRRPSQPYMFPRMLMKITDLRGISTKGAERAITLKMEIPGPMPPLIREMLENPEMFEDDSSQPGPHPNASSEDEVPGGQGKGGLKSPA
Sequence of Peroxisome proliferator-activated receptor gamma (Homo sapiens) (P37231 whole entry, looked up, the tested form may be a part): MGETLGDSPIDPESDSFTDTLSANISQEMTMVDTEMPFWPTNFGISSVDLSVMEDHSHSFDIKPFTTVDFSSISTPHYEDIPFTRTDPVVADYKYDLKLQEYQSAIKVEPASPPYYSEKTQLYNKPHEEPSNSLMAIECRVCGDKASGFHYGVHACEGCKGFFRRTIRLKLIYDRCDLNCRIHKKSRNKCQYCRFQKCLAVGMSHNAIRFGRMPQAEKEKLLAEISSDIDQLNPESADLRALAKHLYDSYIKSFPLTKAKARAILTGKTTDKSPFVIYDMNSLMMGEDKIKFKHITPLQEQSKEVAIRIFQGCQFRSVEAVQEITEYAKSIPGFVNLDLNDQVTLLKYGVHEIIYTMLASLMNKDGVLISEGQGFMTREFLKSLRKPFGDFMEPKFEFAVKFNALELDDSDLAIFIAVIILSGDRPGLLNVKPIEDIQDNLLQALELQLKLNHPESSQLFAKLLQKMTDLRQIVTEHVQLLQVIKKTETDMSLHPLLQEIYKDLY

Broadly, the AC50 is the midpoint of the concentration-response curve, whichever way the signal moves. Take `C[C@]12C=CC3=C4CCC(=O)C=C4CC[C@H]3[C@@H]1CC[C@@H]2O`: the figures for the AC50 in experiment [1], in experiment [3] and in experiment [5] were 73.6 µM (active), 6.61 µM (active) and 26.9 µM (active), respectively. The outcome in experiment [1], in experiment [2], in [4], in [5] and in experiment [6] was inactive.

As for `OCCCl`, the outcome in [1], in [2], in experiment [7], in [3], in [5] and in experiment [8] was inactive. Besides, the compound was classed as inactive in experiment [6] and in experiment [9].

On to `O=C1CCCO1`, for which the result in experiment [1], in experiment [10], in experiment [3], in experiment [4] and in experiment [9] was inactive.

For `c1ccc2c(c1)-c1cccc3cccc-2c13`, the result in [1], in experiment [2], in experiment [10], in [7], in [3] and in experiment [4] was inactive. The call in experiment [5], in experiment [8] and in [6] was inactive.

`CN(C)C(=O)Nc1ccc(Cl)cc1`: the compound was called inactive in experiment [1], in [2], in experiment [3] and in experiment [4].

Take `Clc1ccc(Cl)c(Cl)c1`: the compound was called inactive in [1], in experiment [7], in experiment [3], in experiment [4] and in experiment [9].

Take `OCCOCCO`: the compound was called inactive in experiment [1], in [10], in experiment [3] and in [9].

As for `Nc1cc(Cl)cc(C(=O)O)c1Cl`, the result in experiment [1], in experiment [2], in experiment [3], in experiment [4], in experiment [8] and in experiment [6] was inactive. Besides, the outcome in experiment [9] was inactive.

As to `COC(=O)Nc1nc2ccccc2[nH]1`, the compound was classed as inactive in experiment [1], in [2], in [7], in experiment [4], in [5] and in [8]. In experiment [6], the outcome was inactive. Also, the concentration at half-maximal activity (AC50) in experiment [3] was 9.95 µM (active).

Consider `CC(O)CCO` (stereo not drawn), for which the outcome in [1], in [10], in [7], in experiment [3], in experiment [8] and in experiment [9] was inactive. For the same compound, the AC50 in [5] was 24.1 µM (active).

Regarding `C1=Cc2cccc3cccc1c23`, the call in [1], in experiment [2], in experiment [7], in experiment [3], in experiment [4] and in experiment [5] was inactive. Besides, the result in experiment [8] was inactive.

Consider `N#CC(Br)(Br)C(N)=O`, for which the compound was called inactive in experiment [1], in experiment [10], in experiment [7], in experiment [3], in experiment [5] and in [8]. For the same compound, the outcome in experiment [6] and in [9] was inactive.

For the compound `ClC1=C(Cl)C2(Cl)C3C(Cl)C=CC3C1(Cl)C2(Cl)Cl` (stereo not drawn), the result in experiment [1], in experiment [4], in experiment [5] and in experiment [8] was inactive. The AC50 is 30.2 µM (active) in experiment [2] and 7.84 µM (active) in [3].

Take `ClC1=C(Cl)[C@]2(Cl)[C@H]3[C@H]([C@@H]4C=C[C@H]3C4)[C@@]1(Cl)C2(Cl)Cl`: the compound was classed as inactive in experiment [1], in experiment [4], in experiment [6] and in experiment [9]. In addition, the AC50 was 35 µM (active) in experiment [2], 12.2 µM (active) in [3] and 9.08 µM (active) in [5].

`Oc1ccc2ccc3cccc4ccc1c2c34`: the outcome in [1], in experiment [10], in experiment [8] and in [9] was inactive. Moreover, the results for the AC50 in [2], in experiment [3] and in experiment [5] were 31.8 µM (active), 24.6 µM (active) and 33.4 µM (active), respectively.

Regarding `CCCCCCCCCCCCCN1CC(C)OC(C)C1` (stereo not drawn), the call in experiment [1], in experiment [2], in experiment [4] and in experiment [8] was inactive. Also, the AC50 in [3] is 14.5 µM (active); in [5] it was 26.2 µM (active).

For `N#CC(Br)Br`, the compound was called inactive in experiment [1], in [2], in experiment [3], in experiment [4] and in [5].

Regarding `O=C(Oc1ccc(Br)cc1)N1CCN2CCC1CC2`, the compound was called inactive in experiment [1], in experiment [2], in experiment [3], in experiment [4], in experiment [5] and in [8].

With `CN(C)[C@@H]1C(=O)C(C(N)=O)=C(O)[C@@]2(O)C(=O)C3=C(O)c4c(O)cccc4[C@@](C)(O)[C@H]3C[C@@H]12`, the compound was classed as inactive in experiment [1], in experiment [2], in [3], in [4] and in experiment [5].

For `c1ccc(NNc2ccccc2)cc1`, the call in [1], in experiment [2], in [3], in experiment [5], in experiment [6] and in [9] was inactive.

`CCNS(=O)(=O)C(F)(F)C(F)(F)C(F)(F)C(F)(F)C(F)(F)C(F)(F)C(F)(F)C(F)(F)F`: the compound was called inactive in experiment [1], in [2], in [10], in [7], in experiment [5] and in experiment [8]. Besides, the result in experiment [6] and in [9] was inactive. Also, the AC50 is 19.3 µM (active) and 46 µM (active) and 43.2 µM (active) in experiment [3]; 96.5 µM (active) and 120 µM (active) and 51.2 µM (active) in [4]; 12.7 µM (active) and 9.73 µM (active) in [5].

For the compound `CNC(=O)Oc1cccc2c1OC(C)(C)C2`, the call in [1], in experiment [2], in [3], in [4], in experiment [5] and in experiment [6] was inactive.

For `O=C(N[C@H](c1ccccc1)[C@@H]1CN2CCC1CC2)c1c(Cl)ccc(C(F)(F)F)c1Cl`, the call in experiment [1] and in [2] was inactive. Also, the AC50 was 29.7 µM (active) in [3] and 0.226 µM (active) in [5].

On to `CCCSC(=O)N(CCC)CCC`, for which the compound was called inactive in experiment [1], in [2], in [3] and in [5]. The concentration at half-maximal activity (AC50) in [9] is 132 µM (active).

On to `CCOc1cccc(C2(N3CCN(c4ccccc4)CC3)CCC(C)CC2)c1` (stereo not drawn), for which the compound was called inactive in experiment [1], in [10], in [3], in experiment [4], in [8] and in experiment [9].

As for `c1ccc2c(c1)oc1ccccc12`, the call in [1], in [2] and in experiment [3] was inactive.

`CCC12COCN1COC2`: the compound was called inactive in experiment [1], in experiment [2], in experiment [3], in experiment [5] and in experiment [6].

As for `CC(C)(C)OOC(=O)c1ccccc1`, the result in [1] and in [3] was inactive.

In the case of `CCN(CC)N=O`, the call in [1], in experiment [3] and in experiment [9] was inactive.

`Cn1cc(-c2ccccc2)c(=O)c(-c2cccc(C(F)(F)F)c2)c1`: the compound was called inactive in experiment [1], in experiment [3], in experiment [4] and in [9]. Also, the AC50 in [5] is 4.04 µM (active).

Consider `CCOC(=O)[C@]1(c2ccccc2)Oc2ccccc2[C@@H]1N`, for which the outcome in [2], in experiment [10], in [7], in experiment [4], in experiment [8] and in [9] was inactive. Besides, the figures for the AC50 in experiment [3] and in [5] were 30.9 µM (active) and 11 µM (active), respectively.

Turning to `O=[N+]([O-])c1ccc(Oc2ccc(Cl)cc2Cl)cc1`, the compound was called inactive in experiment [1]. Moreover, the AC50 in experiment [3] was 32.4 µM (active); in experiment [4], 14.3 µM (active); in [5], 9.58 µM (active).

For `CC(C)(OOC(C)(C)c1ccccc1)c1ccccc1`, the result in [1], in experiment [4], in experiment [8] and in experiment [9] was inactive. In addition, the AC50 in experiment [3] is 31.1 µM (active); in experiment [5], 7.09 µM (active).

Consider `CCC[CH2][Sn]([Cl])([CH2]CCC)[CH2]CCC`, for which the call in [1] was inactive. In addition, the AC50 in [3] is 0.148 µM (active); in experiment [5] it was 0.927 µM (active).

Consider `COC(=O)c1ccccc1N`, for which the compound was classed as inactive in experiment [1], in [3], in [6] and in [9].

With `O=Cc1ccco1`, the call in [1], in experiment [7], in [3], in experiment [8] and in experiment [9] was inactive.
